Data taken from the supplement of paper PMC12067093, “Discovery and optimisation of a covalent ligand for TRIM25 and its application to targeted protein ubiquitination” (Chemical Science, 2025).
Targets with the largest changes are over-represented here; the source holds about 21,000 in all.

Compound: Cc1cc(ccc1-c1ccccc1)C(=O)N1CCCN(CC1)C(=O)CCl [compound 10]
Experiment: probe-labelled cysteine peptide fold change vs DMSO (competition) (log2 fold change); higher = less target engagement (more negative = stronger competition)
Details: THP-1, incubation time: 4 h
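Also: competitive profiling in live THP-1 cells: cysteine peptides tagged with an iodoacetamide desthiobiotin (IA-DTB) probe, intensity after compound treatment relative to DMSO-treated cells.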

UniProt Q10469, sequence (Q10469 whole entry, looked up): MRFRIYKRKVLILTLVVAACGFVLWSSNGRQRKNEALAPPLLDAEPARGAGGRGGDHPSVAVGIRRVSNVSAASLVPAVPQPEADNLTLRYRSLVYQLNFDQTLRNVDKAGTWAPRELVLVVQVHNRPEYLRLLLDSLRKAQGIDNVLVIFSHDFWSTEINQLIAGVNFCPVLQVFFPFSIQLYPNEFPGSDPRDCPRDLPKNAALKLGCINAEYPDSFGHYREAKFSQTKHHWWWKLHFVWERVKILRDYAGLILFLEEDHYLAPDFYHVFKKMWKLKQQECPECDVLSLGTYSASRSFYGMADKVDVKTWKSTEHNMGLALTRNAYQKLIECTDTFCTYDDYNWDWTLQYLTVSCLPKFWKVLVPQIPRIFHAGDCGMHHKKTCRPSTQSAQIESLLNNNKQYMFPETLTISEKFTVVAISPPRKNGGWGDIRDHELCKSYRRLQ
UniProt Q13615, sequence (Q13615 whole entry, looked up): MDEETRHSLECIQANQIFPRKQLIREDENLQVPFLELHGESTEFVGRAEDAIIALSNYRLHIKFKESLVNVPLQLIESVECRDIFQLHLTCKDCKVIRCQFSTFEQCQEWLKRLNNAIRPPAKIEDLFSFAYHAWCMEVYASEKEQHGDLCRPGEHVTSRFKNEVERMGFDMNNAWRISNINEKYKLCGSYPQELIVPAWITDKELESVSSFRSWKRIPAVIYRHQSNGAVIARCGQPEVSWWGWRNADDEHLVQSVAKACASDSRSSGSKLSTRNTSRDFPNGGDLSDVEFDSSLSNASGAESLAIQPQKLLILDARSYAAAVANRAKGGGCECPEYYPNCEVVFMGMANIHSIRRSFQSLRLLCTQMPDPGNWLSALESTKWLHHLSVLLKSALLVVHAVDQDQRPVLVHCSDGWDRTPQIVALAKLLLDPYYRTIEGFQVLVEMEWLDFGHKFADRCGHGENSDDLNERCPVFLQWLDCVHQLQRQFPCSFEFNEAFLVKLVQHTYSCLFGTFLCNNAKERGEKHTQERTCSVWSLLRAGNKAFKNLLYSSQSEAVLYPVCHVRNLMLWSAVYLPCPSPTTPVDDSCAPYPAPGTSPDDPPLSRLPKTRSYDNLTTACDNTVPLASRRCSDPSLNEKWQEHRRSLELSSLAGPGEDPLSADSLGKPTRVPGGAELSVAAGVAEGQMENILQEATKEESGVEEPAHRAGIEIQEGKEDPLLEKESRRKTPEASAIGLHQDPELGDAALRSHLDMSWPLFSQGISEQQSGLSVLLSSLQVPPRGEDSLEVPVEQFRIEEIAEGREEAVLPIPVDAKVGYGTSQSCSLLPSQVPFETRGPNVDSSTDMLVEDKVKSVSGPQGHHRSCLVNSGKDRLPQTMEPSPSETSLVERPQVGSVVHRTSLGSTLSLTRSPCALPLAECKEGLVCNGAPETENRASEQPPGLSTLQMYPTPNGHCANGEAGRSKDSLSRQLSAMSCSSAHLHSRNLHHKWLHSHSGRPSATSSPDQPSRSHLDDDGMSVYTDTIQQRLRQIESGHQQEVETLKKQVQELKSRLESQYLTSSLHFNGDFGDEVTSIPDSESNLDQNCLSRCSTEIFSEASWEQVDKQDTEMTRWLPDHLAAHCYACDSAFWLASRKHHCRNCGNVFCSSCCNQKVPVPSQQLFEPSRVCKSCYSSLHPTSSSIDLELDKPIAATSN
UniProt P52564, sequence (P52564 whole entry, looked up): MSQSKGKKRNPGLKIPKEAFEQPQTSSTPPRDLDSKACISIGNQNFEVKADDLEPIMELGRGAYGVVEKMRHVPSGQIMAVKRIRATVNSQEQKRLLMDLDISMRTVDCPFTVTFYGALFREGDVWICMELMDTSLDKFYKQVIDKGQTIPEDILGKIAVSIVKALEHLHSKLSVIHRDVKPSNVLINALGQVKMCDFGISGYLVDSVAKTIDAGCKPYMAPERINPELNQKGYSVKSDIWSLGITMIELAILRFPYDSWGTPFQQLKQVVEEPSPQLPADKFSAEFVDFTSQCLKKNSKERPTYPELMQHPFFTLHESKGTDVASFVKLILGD
UniProt Q6UB35, sequence (Q6UB35 whole entry, looked up): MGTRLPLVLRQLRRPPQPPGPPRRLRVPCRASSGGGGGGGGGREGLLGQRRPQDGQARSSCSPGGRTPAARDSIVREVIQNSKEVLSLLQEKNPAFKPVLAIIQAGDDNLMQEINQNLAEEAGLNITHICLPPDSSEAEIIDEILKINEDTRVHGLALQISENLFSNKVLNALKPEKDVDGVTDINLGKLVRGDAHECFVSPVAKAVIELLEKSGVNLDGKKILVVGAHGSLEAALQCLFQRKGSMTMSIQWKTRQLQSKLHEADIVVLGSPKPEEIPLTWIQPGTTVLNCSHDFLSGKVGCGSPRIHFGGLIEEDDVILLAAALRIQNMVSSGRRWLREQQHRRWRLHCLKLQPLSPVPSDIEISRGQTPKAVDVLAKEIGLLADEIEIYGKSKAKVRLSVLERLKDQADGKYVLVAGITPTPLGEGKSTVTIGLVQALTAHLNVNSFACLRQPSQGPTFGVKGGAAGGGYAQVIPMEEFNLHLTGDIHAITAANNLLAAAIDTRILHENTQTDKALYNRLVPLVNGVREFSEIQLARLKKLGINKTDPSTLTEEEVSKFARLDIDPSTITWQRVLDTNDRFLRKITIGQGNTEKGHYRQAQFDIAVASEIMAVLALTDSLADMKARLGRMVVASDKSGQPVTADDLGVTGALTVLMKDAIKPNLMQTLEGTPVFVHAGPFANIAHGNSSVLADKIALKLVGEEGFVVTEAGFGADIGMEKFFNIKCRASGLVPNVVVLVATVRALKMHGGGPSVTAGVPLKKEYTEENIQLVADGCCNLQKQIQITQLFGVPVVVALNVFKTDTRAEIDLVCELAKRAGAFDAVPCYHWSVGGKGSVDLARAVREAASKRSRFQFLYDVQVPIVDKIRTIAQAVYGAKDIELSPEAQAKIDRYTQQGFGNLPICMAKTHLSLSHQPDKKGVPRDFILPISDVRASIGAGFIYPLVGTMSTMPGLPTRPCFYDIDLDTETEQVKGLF
UniProt P09960, sequence (P09960 whole entry, looked up): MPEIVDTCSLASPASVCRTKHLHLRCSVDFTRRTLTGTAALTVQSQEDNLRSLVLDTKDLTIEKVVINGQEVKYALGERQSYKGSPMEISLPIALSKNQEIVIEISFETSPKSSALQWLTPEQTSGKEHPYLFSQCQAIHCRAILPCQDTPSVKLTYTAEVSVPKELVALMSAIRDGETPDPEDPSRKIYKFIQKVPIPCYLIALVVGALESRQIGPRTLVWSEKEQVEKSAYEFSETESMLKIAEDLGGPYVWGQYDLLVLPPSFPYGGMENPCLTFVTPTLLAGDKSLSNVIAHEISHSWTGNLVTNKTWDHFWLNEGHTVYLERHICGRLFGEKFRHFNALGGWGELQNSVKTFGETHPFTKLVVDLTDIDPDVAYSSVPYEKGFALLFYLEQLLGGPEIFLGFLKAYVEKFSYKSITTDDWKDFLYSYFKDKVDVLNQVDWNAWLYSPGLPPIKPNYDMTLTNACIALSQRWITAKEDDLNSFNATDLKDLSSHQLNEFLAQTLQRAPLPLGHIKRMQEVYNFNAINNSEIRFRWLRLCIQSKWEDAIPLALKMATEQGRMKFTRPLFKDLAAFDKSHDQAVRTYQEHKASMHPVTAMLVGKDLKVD
UniProt Q96T76, sequence (Q96T76 whole entry, looked up): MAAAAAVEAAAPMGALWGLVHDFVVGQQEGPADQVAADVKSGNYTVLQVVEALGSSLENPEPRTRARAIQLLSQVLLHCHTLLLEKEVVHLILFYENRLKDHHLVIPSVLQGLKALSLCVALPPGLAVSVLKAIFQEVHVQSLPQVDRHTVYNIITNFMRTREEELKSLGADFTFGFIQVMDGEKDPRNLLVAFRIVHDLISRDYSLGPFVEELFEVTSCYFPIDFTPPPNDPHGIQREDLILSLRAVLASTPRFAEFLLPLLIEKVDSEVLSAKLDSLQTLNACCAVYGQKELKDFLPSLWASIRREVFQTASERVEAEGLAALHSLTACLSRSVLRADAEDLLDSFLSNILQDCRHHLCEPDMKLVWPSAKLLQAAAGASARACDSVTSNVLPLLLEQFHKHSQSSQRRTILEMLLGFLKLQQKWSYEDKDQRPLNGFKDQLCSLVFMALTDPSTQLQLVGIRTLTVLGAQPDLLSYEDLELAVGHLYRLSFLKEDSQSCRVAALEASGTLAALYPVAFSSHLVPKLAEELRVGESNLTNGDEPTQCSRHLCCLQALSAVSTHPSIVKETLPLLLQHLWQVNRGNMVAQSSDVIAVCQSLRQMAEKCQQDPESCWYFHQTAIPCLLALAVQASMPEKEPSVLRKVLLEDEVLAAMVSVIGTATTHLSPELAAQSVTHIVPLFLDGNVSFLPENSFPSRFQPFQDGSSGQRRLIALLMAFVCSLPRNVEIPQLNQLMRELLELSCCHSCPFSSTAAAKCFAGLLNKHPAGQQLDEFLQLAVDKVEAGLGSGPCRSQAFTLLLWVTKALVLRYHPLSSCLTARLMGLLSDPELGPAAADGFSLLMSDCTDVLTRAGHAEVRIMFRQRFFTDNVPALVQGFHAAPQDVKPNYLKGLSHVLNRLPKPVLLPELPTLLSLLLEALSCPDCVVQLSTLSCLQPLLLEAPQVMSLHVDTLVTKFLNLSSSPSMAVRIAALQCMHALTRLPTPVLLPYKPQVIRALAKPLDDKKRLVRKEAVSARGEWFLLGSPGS
UniProt Q9H3L0, sequence (Q9H3L0 whole entry, looked up): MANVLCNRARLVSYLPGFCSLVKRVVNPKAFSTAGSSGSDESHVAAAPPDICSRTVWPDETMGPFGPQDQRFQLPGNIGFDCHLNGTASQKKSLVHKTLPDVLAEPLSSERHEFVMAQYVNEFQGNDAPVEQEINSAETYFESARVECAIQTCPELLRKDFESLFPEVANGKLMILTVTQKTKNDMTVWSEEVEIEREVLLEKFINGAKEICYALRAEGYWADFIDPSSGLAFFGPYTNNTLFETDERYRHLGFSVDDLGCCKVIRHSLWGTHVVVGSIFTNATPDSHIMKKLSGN

Target	probe-labelled cysteine peptide fold change (10 µM)	probe-labelled cysteine peptide fold change (50 µM)
MMS19_Q96T76_750_ELLELSCCHSCPFSSTAAAK (UniProt Q96T76)	-0.103	-1.11
MTMR3_Q13615_473_CPVFLQWLDCVHQLQR (UniProt Q13615)	-0.0651	0.044
MGAT2_Q10469_378_IFHAGDCGMHHK (UniProt Q10469)	-0.125	-0.149
LTA4H_P09960_8_PEIVDTCSLASPASVCR (UniProt P09960)	-0.129	-0.324
LRPPRC_P42704_380_EDGPSVFGSFFLQHCVTMNTPVEK (UniProt P42704)	0.0471	0.322
MRPL37_Q9BZE1_104_DQACYIFHHR (UniProt Q9BZE1)	0.0327	-0.253
MCM2_P49736_661_FDILCVVR (UniProt P49736)	0.242	0.398
MMADHC_Q9H3L0_261_HLGFSVDDLGCCK (UniProt Q9H3L0)	-0.3	-1.27
MPP1_Q00013_454_KLQEAFDQACSSPQWVPVSWVY (UniProt Q00013)	-0.0366	-0.104
MAP1S_Q66K74_435+440_VLFPGCTPPACLLDGLVR (UniProt Q66K74)	-0.0708	-0.133
MAP2K6_P52564_216_TIDAGCK (UniProt P52564)	-0.048	0.239
LSS_P48449_471_CPHVTEHIPR (UniProt P48449)	-0.184	-0.209
MTHFD1L_Q6UB35_906_YTQQGFGNLPICMAK (UniProt Q6UB35)	-0.063	-0.0614
LILRB4_Q8NHJ6_330_SSPAADVQGENFCAAVK (UniProt Q8NHJ6)	-0.385	-0.214
